FLuc counter – firefly luciferase modulation, counter-screen for miR-21 project. P08659. purified FLuc, Km substrates, luminescence inhibition. Potency, µM (highest dose often 57.5 µM), inactives show top-dose activity change, negative = inhibition, usual class: inhibitors. hit rate 6.9% among 360,000. AID 588342;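 further: plate controls were vehicle for no effect and reference inhibitor for full effect; nearly all actives have a fitted effect of over 55% in size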
Target sequence (P08659 whole entry, looked up): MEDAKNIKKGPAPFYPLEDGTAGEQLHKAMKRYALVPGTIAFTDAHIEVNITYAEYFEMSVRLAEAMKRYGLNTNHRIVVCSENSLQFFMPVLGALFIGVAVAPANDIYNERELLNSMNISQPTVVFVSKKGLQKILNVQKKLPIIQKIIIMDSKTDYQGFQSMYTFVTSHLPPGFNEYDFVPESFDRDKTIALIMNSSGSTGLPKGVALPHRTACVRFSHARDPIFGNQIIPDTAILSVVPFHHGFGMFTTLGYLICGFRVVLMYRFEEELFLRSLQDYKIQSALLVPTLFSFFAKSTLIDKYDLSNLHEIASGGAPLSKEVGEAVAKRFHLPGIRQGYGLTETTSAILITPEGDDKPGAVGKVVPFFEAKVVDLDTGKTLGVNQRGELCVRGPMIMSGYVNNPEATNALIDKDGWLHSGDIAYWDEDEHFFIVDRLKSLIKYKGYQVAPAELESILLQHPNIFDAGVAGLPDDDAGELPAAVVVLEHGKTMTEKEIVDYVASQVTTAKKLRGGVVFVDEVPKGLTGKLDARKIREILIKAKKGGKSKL
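Purified P. pyralis luciferase (10nM final) with 10uM D-luciferin and 10uM ATP (Km levels) in 50mM Tris acetate pH 7.5, 10mM Mg acetate, 0.01% Tween-20, 0.05% BSA; qHTS 6-point titration, ~60 µM downward; luminescence read.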
KinaseGlo FLuc – counter-screen: inhibitors of Kinase-Glo firefly luciferase; Q27757; Kinase-Glo luciferase, ATP luminescence, 8 min; Potency, µM (doses to about 38.3 µM), inactives show at the top dose activity change, negative = inhibition, most hits filed as inhibitors; hit rate 0.28% among 200,000; further: on the % scale 0 is the no-effect control and ±100 the full control effect; nearly all actives have a fitted effect of over 60% in size
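Substrate mix (final 50 mM imidazole pH 7.2, 50 mM KCl, 7 mM MgCl2, 10 uM ATP, 0.01% Tween 20, 0.05% BSA) plus pin-tool compound, then Kinase-Glo detection mix; 8 min ambient, luminescence read.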
ELG1 genotox – genotoxicity induction in ELG1-luciferase HEK293T cells | HEK293T ELG1-luciferase reporter, luminescence, 16 h | Potency, µM (highest dose often 46 µM), inactives show at the top dose activity change, positive = activation, usual class: activators | hit rate 1.3% among 330,000; further: % of control where 0% means no effect; nearly all actives have a fitted effect of over 60% in size
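Quantitative HTS format in 1536-well plates. HEK293T ELG1-luciferase reporter cells receive test compound and are incubated 16 hr at 37 °C, 5% CO2; ONE-Glo added, 30 min room temperature, then luminescence read.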
NPC1 promoter act – activators of NPC1 promoter. hit rate 2.4% among 320,000. AID 485313. Potency, µM (series often up to 9.22 µM), inactives show at the top dose activation, most hits filed as activators. Huh7 NPC1 promoter luciferase reporter, 24 h; further: % of control where 0% means no effect; nearly all actives have a fitted effect of over 60% in size
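Luciferase expression driven by the NPC1 promoter was measured in stably transfected Huh7 cells after a 24 h compound incubation, using a luciferase reagent and a luminescence read.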
SMN2 splice enh – SMN2 splice variant enhancement; HEK293 SMN2-luciferase splicing reporter, luminescence, 30-36 h; Potency, µM (series often up to 46.1 µM), without a hit: at the highest dose activity change, positive = activation, actives largely listed as activators; hit rate 2.8% among 210,000; AID 1458; further: % of control where 0% means no effect; nearly all actives have a fitted effect of over 55% in size
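HEK293 cells carry an SMN2 […]–luciferase reporter in which exon 7 inclusion puts luciferase in frame. Cells were plated 10-12 h before compound addition, then incubated 30-36 h at 37C. ONE-Glo luminescence was read; sodium butyrate at 4.5 mM final served as control.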
Rab9 promoter act – activators of Rab9 promoter | Huh7 Rab9 promoter-luciferase reporter, luminescence, 24 h | Potency, µM (series often up to 9.22 µM), for the others: at the highest dose activation, negative = inhibition, usual class: activators | hit rate 2.8% among 320,000; further: % of control where 0% means no effect; nearly all actives have a fitted effect of over 60% in size
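Luciferase signal after 10 min detection reagent at ambient indicates Rab9 promoter upregulation; stably transfected Huh7 cells were treated 24 h with compound in DMSO at 37 °C, 5% CO2.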
Numbers without * were called inactive; ? = inconclusive; . = not tested or not shown; [ ] = remark or other dose. An excerpt weighted towards active compounds, which were near 7.3% of everything screened. The call rests on the fitted dose curve; in most records, active means well fitted curve in the direction sought with a large enough effect; inconclusive means small, poorly fitted or top-dose-only effect, or another doubt; inactive means no such curve, though single readings can be large; an effect the other way counts as inactive or inconclusive. Potency means the concentration at half of the fitted maximal effect.

SMILES	FLuc counter	KinaseGlo FLuc	ELG1 genotox	NPC1 promoter act	SMN2 splice enh	Rab9 promoter act
O=C(NCc1ccc2c(c1)OCO2)c1cccc(Cl)c1	-2%	0%	3%	4%	6%	20%
CCOc1cc(C(=S)N2CCCC2)ccc1OCc1ccccc1	3%	.	0%	-1%	.	1%
COC(=O)c1ccc(-n2c(C)cc(C(=O)COC(=O)CNS(=O)(=O)c3ccc(C)cc3)c2C)cc1	0%	0%	2%	-5%	-12%	-6%
CCOC(=O)c1cc(=O)n2c(nc3ccccc32)[nH]1	24µM*	.	13%	28%	.	?
O=C(/C=C/c1ccccc1)/C=C/c1ccccc1	3.4µM*	-4%	-16%	1%	-90%	10%
COc1ccccc1OCC(=O)N/N=C1\CCCCc2ccccc21	-17%	.	-7%	1%	.	-2%
COc1ccccc1N/N=C1\COC(C)(C)CC1=O	?	.	?	23%	.	29%
CN(C)c1ccc(-c2nc(Nc3ccncc3)c3ccccc3n2)cc1	.	-8%	.	.	11µM*	.
O=C(/C=C/c1ccccc1)Nc1cccnc1Cl	12µM*	.	18µM*	2.2µM*	.	2.2µM*
O=c1cc(-c2ccccc2)nc2nc(-c3ccco3)[nH]n12	3.4µM*	-19%	?	15%	?	11%
O=C(NC1CCCC1)c1ccc(CSc2nc3cccnc3n2Cc2ccc(F)cc2)cc1	-8%	.	.	.	.	.
Cc1cc(C)cc(Nc2nc(-c3ccc(S(=O)(=O)N4CCCC4)cc3)cs2)c1	2%	2%	-14%	-10%	-53%	-8%
O=C(NC1=NCCS1)c1csc2ccccc12	-27%[2.3 µM]	-17%	?	2.2µM*	11µM*	1.6µM*
O=Cc1ccc(OCc2cccc(C(F)(F)F)c2)cc1O	?	-3%	0%	1%	24%	6%
COc1ccc(CNC(=O)CCS(=O)(=O)c2ccc3c(c2)CCN3C(C)=O)cc1	0%	.	2%	1%	.	-7%
O=C(NCC1CCCO1)c1ccc2nc(N3CCCCC3)sc2c1 (stereo unspecified)	17µM*	-3%	?	2µM*	0%	?
COc1ccc(CCNC(=O)c2cc(=O)[nH]c3ccc(S(=O)(=O)N4CCCCC4)cc23)cc1OC	3%	.	.	.	.	.
O=C(/C=C/Nc1cccc(F)c1)c1ccco1	2.1µM*	-24%	3.2µM*	?	13µM*	2.5µM*
COC(=O)[C@H](CCSC)NC(=O)Nc1cccc(C)c1C	1%	.	-1%	-4%	.	1%
CSc1ccc(/C=N/NC(=O)c2cccs2)cc1	1.7µM*	.	?	2.2µM*	.	1.8µM*
O=C(Nc1ccc(N2CCN(C(=O)c3cccs3)CC2)c(Cl)c1)c1cccnc1	-4%	-2%	-14%	0%	-27%	-7%
O=C1O/C(=C/c2ccccc2)N=C1c1ccccc1	2.7µM*	0%	0%	-1%	7%	0%
Cc1ccc(-n2c(C)cc(/C=N/NC(=O)c3ccncc3)c2C)cc1	5.4µM*	-6%	?	1%	-27%	4%
CN(N=Nc1cccc([N+](=O)[O-])c1)c1ccccc1	9.5µM*	.	?	?	.	?
Cn1c(=O)c(-c2cc(Br)ccc2N)nc2ccccc21	24µM*	-4%	?	18%	19%	?
SMILES	FLuc counter	KinaseGlo FLuc	ELG1 genotox	NPC1 promoter act	SMN2 splice enh	Rab9 promoter act
Cc1nc2ccc(NC(=O)c3ccc(N4C(=O)CCC4=O)cc3)cc2s1	-2%	3%	?	-2%	6%	-5%
O=C(C1CCN(S(=O)(=O)c2ccccc2)CC1)N1CCc2ccccc21	21µM*	.	-3%	21%	.	?
COc1ccccc1OCCCOc1ccc(C)cc1Br	4.8µM*	15%	18µM*	?	?	?
C[C@H]1C(=O)N(c2ccccc2)[C@@H]1c1ccccc1	.	.	5%	.	.	.
COc1cc(/C=C(\C#N)c2nc3ccc(C)cc3[nH]2)cc([N+](=O)[O-])c1O	3.8µM*	0%	?	15%	?	?
CN(C(=O)CSc1ncnc2sccc12)C1CCCCC1	13µM*	.	?	?	.	2.8µM*
Cc1oc2cc3oc(=O)c(CCC(=O)N(C)CC(=O)O)c(C)c3cc2c1C	7.6µM*	.	1%	-4%	.	-7%
O=C(NC1CC2CCCC(C1)N2Cc1ccccc1)c1ccc([N+](=O)[O-])cc1 (stereo unspecified)	0%	.	-5%	-5%	.	4%
Cc1cccn2cc(-c3cccc(NS(=O)(=O)c4ccc(Cl)c(Cl)c4)c3)nc12	9.5µM*	.	.	.	9%	.
CCS(=O)(=O)c1ccc(-c2csc(-c3ccc(Cl)cc3)n2)c(Cl)c1Cl	?	0%	18µM*	0%	-6%	2%
CN1C(=O)c2cccc3c(S(=O)(=O)Nc4ccccc4F)ccc1c23	0%	.	5.8µM*	-8%	.	0%
Cc1ccccc1NC(=O)Cn1c(=O)n(Cc2ccc3c(c2)OCO3)c(=O)c2ccccc21	-2%	.	.	.	15%	.
COc1ccc2nc(NC(=O)c3ccc4ncsc4c3)sc2c1	1.1µM*	4%	5.8µM*	2.8µM*	?	1.8µM*
COc1ccccc1NC(=S)N1CCC(c2nc3cc(C)c(C)cc3[nH]2)CC1	13µM*	-2%	6%	4%	-1%	22%
CN(C)c1ccc(C(=O)Nc2nnc(C3=COCCO3)o2)cc1	-17%	-3%	14%	21%	-7%	24%
O=C(c1cc(-c2ccccc2)on1)N1CCCC1	9.5µM*	-7%	1.6µM*	0.79µM*	11µM*	0.89µM*
CCCn1c(N)c(N(CCOC)C(=O)c2cccc(Cl)c2)c(=O)[nH]c1=O	0%	.	10%	16%	.	?
CC1CN(S(=O)(=O)c2cccc(C(=O)Nc3ccc4c(c3)CCC4)c2)CC(C)O1 (stereo unspecified)	-5%	2%	15%	-2%	.	-13%
CSc1ccc(C(C(C(=O)c2cccs2)N2CCOCC2)N2CCOCC2)cc1 (stereo unspecified)	27µM*	3%	-1%	2%	14%	-1%
CCn1c(/C=N/n2cnnc2)nc2ccccc21	0%	0%	0%	0%	-22%	9%
O=C(/C=C/c1ccccc1[N+](=O)[O-])Nc1cccnc1	15µM*	-1%	11%	?	14µM*	2.8µM*
FC(F)(F)c1cnc2c(-c3ccccc3)n[nH]c2c1	?	-2%	?	18%	?	?
C/C(=N\Nc1ccc(Cl)cc1)c1ccncc1	?	.	6%	-2%	.	4%

Assay outcomes from PubChem BioAssay.
